Source: PubChem BioAssay
MITF TRPM1 inh: inhibitors of MITF-driven TRPM1 promoter in melanoma cells. 0.83% of 330,000 active. inhibition, % at 12.5 µM. AID 488899. SK-MEL-5 TRPM1 promoter luciferase, 24 h;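 active = mean inhibition across replicates of 60% or more, whatever share of single replicates reaches that level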
EBV LMP1 NFkB: Epstein-Barr LMP1 NF-kappaB reporter inhibition. LMP1-induced NF-kappaB luciferase reporter cells, luminescence. inhibition, % at 12.5 µM. 0.69% of 350,000 active. AID 504558; in the data active = inhibition above about 41%;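 also: 0% = neutral control wells and 100% = reference inhibitor control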
EWS-Fli inh: inhibitors of EWS/Fli oncoprotein transcriptional activity | A673 NR0B1-luciferase reporter, viability-normalised | inhibition, % at 12.6 µM | 0.67% of 350,000 active;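 active = mean inhibition of at least 50% after viability correction, with every replicate also passing that limit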;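 also: firefly luciferase signal divided by Alamar Blue viability fluorescence both relative to DMSO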
PGC1a acetyl inh: modulators of PGC1a acetylation | U2OS PGC1a acetylation, AlphaScreen anti-acetyl-lysine; with virally co-expressed GCN5 acetyltransferase | inhibition, % at 15.6 µM | 0.17% of 350,000 active | AID 651687;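 active = every replicate shows inhibition of at least 40%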;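 also: 0% = neutral control wells and 100% = positive control wells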
LGR2 inh: blocks bursicon-induced cAMP signaling via Drosophila LGR2 | HEK293 LGR2, CRE-luciferase, bursicon-stimulated, 4 h | inhibition, % at 9.99 µM | 0.35% of 380,000 active;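 active = drop in luminescence signal, shown as inhibition above about 50% in the replicate tests, limit read from the data, passing the limit was not always enough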;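 also: agonist challenge used bursicon conditioned medium at about half maximal strength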
PAX8 inh HTS: PAX8 transcriptional activity inhibition | RMG-I TPO-luciferase reporter, SteadyGlo, 24 h | inhibition, % at 12.6 µM | 1.2% of 360,000 active;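 active = mean replicate inhibition at least 60% with every replicate also reaching 60%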;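 also: luciferase light reporting Pax8 driven TPO promoter activity; plate controls were median of neutral control wells for no effect and mitoxantrone controls for full effect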
Starred values were filed as active, the others as inactive; ? = inconclusive; . = not tested or not shown. Only some compounds are listed: those with a hit (about 2.2% of all), similar ones and a draw of the others.

SMILES	MITF TRPM1 inh	EBV LMP1 NFkB	EWS-Fli inh	PGC1a acetyl inh	LGR2 inh	PAX8 inh HTS
C#CCOCCOCCOCCNc1nc(N2CCN(C(=O)CCCCCCCCCCNC(=O)[C@H](CCCCN)n3cc(CCO)nn3)CC2)nc(N2CCN(C(=O)CCCCCCCCCCNC(=O)[C@@H]([C@H](C)O)n3cc(C)nn3)CC2)n1	5	-6	.	1	.	.
CCOC(=O)c1sc2nc(C)nc(NCc3ccccc3)c2c1C	-26	52*	6	.	-2	-10
C[C@@H]1CN([C@@H](C)CO)C(=O)c2cc(/C=C/c3ccccc3)cnc2O[C@@H]1CN(C)C(=O)Nc1ccc(C(F)(F)F)cc1	.	.	52*	-7	22	.
O=C(Nc1ccc(N2CCCC2)c(Cl)c1)c1ccco1	-41	1	.	6	.	.
COc1cccc(NC(=O)N(C)C[C@H]2Oc3cc(-c4ccccc4F)ccc3S(=O)(=O)N([C@H](C)CO)C[C@@H]2C)c1	.	.	17	9	-14	.
O=C(NCc1ccccc1F)c1ccc2c(c1)OCO2	-24	1	.	-10	-22	.
Cc1ccccc1C(=O)Nc1c(C(=O)N2CCCC2)cnn1-c1ccccc1	-2	3	-7	-2	12	.
CCCCCN=C(N)N/N=C/c1c[nH]c2ccc(OC)cc12	97*	-2	57*	6	.	107*
CNC(=O)C[C@@H]1CC[C@H]2[C@H](COc3ccc(NC(=O)Nc4ccccc4)cc3C(=O)N2C)O1	.	.	-2	0	8	13
Cc1ccc2[nH]c(C)c(/C=C/c3cc[n+](C)cc3)c2c1	55	21	50	.	9	78*
C[C@@H]1CN([C@H](C)CO)C(=O)c2cc(NS(=O)(=O)c3ccc(Cl)cc3)ccc2O[C@@H](C)CCCCO[C@@H]1CN(C)Cc1ccccc1	.	.	8	6	25	112*
COc1ccccc1Cc1c(C(C)(C)C)nc2c3ccccc3ccn12	.	.	8	-13	9	65*
C[C@@H]1CCCCO[C@@H](CN(C)C(=O)c2ccccc2)[C@H](C)CN([C@H](C)CO)C(=O)c2cc(NC(=O)Nc3ccc4c(c3)OCO4)ccc2O1	.	.	12	.	11	5
O=C(C[C@H]1CC[C@@H]2[C@H](COC[C@@H](O)CN2C(=O)Nc2ccc(Cl)cc2)O1)NCCc1ccncc1	.	.	-15	3	-15	4
CO[C@H]1CN(C)C(=O)c2cc(NC(=O)NC3CCCCC3)ccc2OC[C@H](C)N(CC2CC2)C[C@H]1C	.	.	0	9	-16	.
C[C@@]12C(=O)Nc3cc(F)ccc3C(=O)N1[C@H]1c3cc(Br)ccc3OC[C@@H]1[C@@H]2c1ccccc1	10	3	50	-12	-2	-2
C=C(C(=O)c1ccccc1)C(CC(=O)c1ccccc1)c1ccccc1 (configuration not stated)	48	69*	.	.	?	102*
Cc1ccc(N(C(=O)c2cc3ccccc3oc2=O)C2C=CS(=O)(=O)C2)cc1 (configuration not stated)	-11	-7	11	.	13	77*
CN(C)CCCN(C(=O)CCc1ccccc1)c1nc2ccc(F)cc2s1	0	-2	.	.	-18	2
N=c1n(CC(=O)c2ccc([N+](=O)[O-])cc2)c2ccccc2n1Cc1ccccc1Cl	79*	-16	10	.	-19	4
CCOc1ccc(NC(=O)CCc2nnc3ccc(N4CCC5(CC4)OCCO5)nn23)cc1	0	48*	-3	0	-2	-3
Fc1ccc(CNC(=S)NCc2ccc(F)cc2)cc1	10	-9	5	87*	4	-9
CO[C@H]1CN(C)C(=O)c2ccc(NC(=O)c3cccc(Oc4ccccc4)c3)cc2OC[C@@H](C)NC[C@@H]1C	.	.	13	15	-14	14
CCS(=O)(=O)c1ccc(O)c(NC(=O)COc2ccc(Br)cc2)c1	-18	9	-13	97*	-2	1
Cc1ccc(C(=O)N/C(=C\c2ccc(-c3ccc(Br)cc3)o2)C(=O)NCCCN(C)C)cc1	107*	2	51*	.	?	95*
C[C@@H]1CN([C@H](C)CO)S(=O)(=O)c2ccc(-c3ccc(F)cc3)cc2O[C@@H]1CN(C)S(C)(=O)=O	.	.	12	5	8	47
